Values joined by “and” are separate entries in the source; they are usually repeats but may differ in a detail not shown here. Equal values may be shown once.
How the values were obtained:
Assay type in all cases: functional
[1] = target: Solute carrier family 2, facilitated glucose transporter member 1 (Homo sapiens) (UniProt P11166); test: ST_JUDE_LEISH: Cytotoxicity at 2uM final concentration against transgenic Leishmania Mexicana promastigotes LmGLUT1 that are glucose transport deficient and complemented with the human glucose transporter GLUT1. Activity is measured by DNA content using SYBR green in vitro
Solute carrier family 2, facilitated glucose transporter member 1 (Homo sapiens), sequence (P11166 whole entry): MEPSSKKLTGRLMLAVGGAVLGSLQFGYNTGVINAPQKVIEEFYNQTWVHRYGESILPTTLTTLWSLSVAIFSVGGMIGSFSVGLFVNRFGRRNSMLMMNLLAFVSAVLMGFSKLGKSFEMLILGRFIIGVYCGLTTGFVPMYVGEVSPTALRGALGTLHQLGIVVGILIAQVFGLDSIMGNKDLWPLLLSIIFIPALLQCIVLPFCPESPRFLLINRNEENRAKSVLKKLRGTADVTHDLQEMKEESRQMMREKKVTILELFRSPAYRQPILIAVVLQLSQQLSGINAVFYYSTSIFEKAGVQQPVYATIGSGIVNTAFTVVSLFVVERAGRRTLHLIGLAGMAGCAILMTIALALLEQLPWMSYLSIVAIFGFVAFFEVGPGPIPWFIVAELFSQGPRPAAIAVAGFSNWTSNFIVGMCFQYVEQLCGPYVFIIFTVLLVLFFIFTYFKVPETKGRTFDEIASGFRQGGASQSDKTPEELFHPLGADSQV

[2] = target: Hexose transporter 1 (Plasmodium falciparum) (UniProt O97467); test: ST_JUDE_LEISH: Cytotoxicity at 2uM final concentration against transgenic Leishmania Mexicana promastigotes LmPfHT that are glucose transport deficient and complemented with the Plasmodium falciparum hexose transporter. Activity is measured by DNA content using SYBR green in vitro
[3] = target: Glucose transporter (Leishmania mexicana) (UniProt O61059); test: ST_JUDE_LEISH: Cytotoxicity at 2uM final concentration against transgenic Leishmania Mexicana promastigotes LmGT2 that are glucose transport deficient and complemented with the L. Mexicana glucose transporter 2. Activity is measured by DNA content using SYBR green in vitro

Structure (SMILES)	inhibition [1]	inhibition [2]	inhibition [3]
O=C(/C=C/c1ccsc1)NC1CCC(CN2CCC(c3c[nH]c4ccccc34)CC2)CC1 (stereo not given)	1.44%	-2.35%	-0.88%
CN(C)c1cccc(CCNCCc2c[nH]c3ccc(Cl)cc23)c1	-1.51%	4.45%	1.58%
COc1cccc(CC(C)NCC(O)c2cccc(Cl)c2)c1 (stereo not given)	0.74%	2.67%	1.92%
CSc1nccc(-c2ccc(S(=O)(=O)NC3CCC(CN4CCC(c5c[nH]c6ccccc56)CC4)CC3)s2)n1 (stereo not given)	2.14% and 2.23%	0.65% and 1.79%	2.7% and 0.3%
O=C(Nc1ccccc1C(F)(F)F)NC1CCC(CN2CCC(c3c[nH]c4ccccc34)CC2)CC1 (stereo not given)	7.14% and 3.61%	4.94% and 7.06%	2.99% and -1.24%
O=C1NCN(c2ccc(O)cc2)C12CCN(CCCC(c1ccc(F)cc1)c1ccc(F)cc1)CC2	3.87%	3.34%	3.43%
Cc1cc(O)cc2c(C3CCN(CC4CCN(C(=O)/C=C/c5ccc(Cl)c(Cl)c5)CC4)CC3)c[nH]c12	0.1%	-0.37%	0.13%
CCOc1ccc2nccc([C@@H](O)[C@@H]3C[C@@H]4CCN3C[C@@H]4CC)c2c1	1.23% and 2.9%	1.71% and 3.63%	3.59% and -0.94%
O=c1c2ccccc2nc(/C=C/c2ccc([N+](=O)[O-])cc2)n1-c1ccccn1	10.9%	11%	6.71%
CCOc1ccc(CN(CCc2ccc3c(c2)OCO3)Cc2cc(OC)ccc2O)cc1	4.49%	4.01%	6.07%
CN1CC=C(c2c[nH]c3ccc(C(=O)c4nccs4)cc23)CC1	-1.82%	-1.47%	-1.62%
CC[C@H]1CN2CC[C@@H]1C[C@H]2[C@H](O)c1cc(-c2ccccc2)nc2ccc(O)cc12	5.97%	5.53%	2.83%
CCN1CC=C(c2c[nH]c3ccccc23)CC1	0.74%	1.07%	0.73%
COC(=O)c1ccc(C[C@@H](C)NC[C@H](O)c2cccc(C(F)(F)F)c2)cc1	3.2%	4.43%	0.45%
CN1CC=C(c2c[nH]c3ccc(-c4ccccc4)cc23)CC1	7.91%	2.99%	5.76%
C=C[C@H]1CN2CC[C@@H]1C[C@H]2[C@H](O)c1cc(-c2ccc(F)cc2)nc2ccc(OC)cc12	6.56%	4.6%	3.68%
S=C(NCC1CCCCC1)NC1CCC(CN2CCC(c3c[nH]c4ccccc34)CC2)CC1 (stereo not given)	1.87%	3.66%	0.26%
Cc1[nH]c2ccc(O)cc2c1C1CCN(CC2CCN(C(=O)/C=C/c3ccc(Cl)c(Cl)c3)CC2)CC1	0.92%	0.19%	-0.96%
Cc1[nH]c2cc(Cl)ccc2c1C1=CCN(CCCCC2(C)C(=O)Nc3c(F)cccc32)CC1 (stereo not given)	1.41%	0.61%	0.45%
C[C@H](Cc1ccc(OCCCCCCOc2ccccc2)cc1)NC[C@@H](O)c1cc(Br)no1	2.44%	0.72%	-0.07%
CC(C)c1ccc(C=CC(=O)NC2CCC(CN3CCC(c4c[nH]c5ccccc45)CC3)CC2)cc1 (stereo not given)	2.2%	1.4%	2.47%
CCN(CC)CCOC(=O)C(OC)(c1ccccc1)c1ccccc1	0.95%	3%	1.83%
N#Cc1ccc(N(CC(=O)NCCc2ccccc2)CC2CC2)c2ccccc12	1.68%	0.73%	0.87%
CC[C@H]1CN2CC[C@@H]1C[C@H]2[C@H](O)c1cc(N2CCC(O)(c3ccc(Cl)cc3)CC2)nc2ccc(OC)cc12	6.73%	1.34%	2.62%

Structure (SMILES)	inhibition [1]	inhibition [2]	inhibition [3]
Oc1ccccc1CNCC(O)c1cc(C(F)(F)F)cc(C(F)(F)F)c1 (stereo not given)	6.65%	5.51%	4.91%
Cc1[nH]c2ccc([N+](=O)[O-])cc2c1C1=CCN(C)CC1	1.47%	1.63%	2.86%
COc1ccc2[nH]cc(C3CC4CCC(C3)N4CCC3CCN(C(=O)/C=C/c4ccc(Cl)c(Cl)c4)CC3)c2c1 (stereo not given)	-0.2%	1.01%	0.71%
CN(C(=O)OCc1ccccc1)C1CCC(CCN2CCC3(CC2)C(=O)NCN3c2cccc(C(F)(F)F)c2)(c2ccccc2)CC1 (stereo not given)	2.48%	1.12%	2.55%
COc1ccc(C=CC(=O)N2CCC(CN3CCC(c4c[nH]c5ccccc45)CC3)CC2)cc1OC	1.11%	0.91%	-0.06%
OC(CNC12CC3CC(CC(C3)C1)C2)c1cccc(C(F)(F)F)c1 (stereo not given)	-1.52%	-1.19%	-0.45%
CC[C@H]1CN2CC[C@@H]1C[C@H]2[C@H](O)c1cc(N2CCC(c3ccccc3)CC2)nc2ccc(OC)cc12	8.84%	6.56%	2.67%
CC[C@H]1CN2CCc3cc(OC)c(OC)cc3[C@@H]2C[C@@H]1C[C@H]1NCCc2c1cc(OC)c(O)c2Cl	94.8%	98.3%	89.3%
CC(=O)Nc1ccc(CN2CCC(N(C)c3cc(NC(=O)c4cccs4)ccn3)CC2)cc1	-1.53%	0.83%	-0.48%
CC(Cc1ccc(NC(=O)[C@H](C)NCCc2cccc(Cl)c2)cc1)NCCc1cccc(Cl)c1 (stereo not given in full)	2.86%	0.1%	0.22%
CNCC(O)c1cc(Cl)c(Cl)cc1C (stereo not given)	1.72%	0.44%	-1.56%
CC(C)CNCc1cccc(-c2cccc(CN(C(=O)Nc3ccccc3)C3CCN(Cc4ccccc4)CC3)c2)c1	1.9%	1.81%	5.06%
Oc1ccc(Cl)cc1CN1CCC(CCOC(c2ccccc2)c2ccccc2)CC1	9.61%	9.6%	7.84%
COC(=O)c1ccc(CC(C)NCC(O)c2cccc(OCc3ccccc3)c2)cc1 (stereo not given)	7.34%	7.31%	8.15%
CC[C@H]1CN2CC[C@H]1C[C@@H]2[C@@H](O)c1ccnc2ccccc12	-0.01%	0.66%	-1.98%
O=C(c1cc(C(F)(F)F)cc(C(F)(F)F)c1)N1CCC(CCN2CCC3(CC2)C(=O)NCN3c2ccccc2)CC1Cc1ccc(Cl)c(Cl)c1 (stereo not given)	6.32%	10.7%	6.06%
CC(=O)Nc1ccc(OCCN(CC(C)(C)C)c2ccc(C#N)c(C(F)(F)F)c2)c(Cl)c1	4.2%	5.82%	3.22%
COC(=O)c1ccc(CC(C)NCC(O)c2cccc(SC(F)(F)F)c2)cc1 (stereo not given)	2.85%	4.05%	4.01%
Cc1cccc(N2CCN(Cc3cc(Cl)ccc3O)CC2)c1C	0.93%	1.18%	3.25%
O=C(/C=C/c1c(Cl)cccc1Cl)NC1CCC(CN2C3CCC2CC(c2c[nH]c4ccccc24)C3)CC1 (stereo not given)	2.07%	1.89%	-0.2%
OC(CNC1CCCCCC1)c1ccc(Cl)c(Cl)c1 (stereo not given)	-0.7%	0.32%	-0.87%
CC[C@H]1CN2CC[C@H]1C[C@H]2[C@H](O)c1cc(N2CCCC2)nc2ccc(OC)cc12	-0.2%	-1.79%	0.03%
CC(Cc1ccc(C2=CCNCC2)cc1)NCC(O)c1cccc(C(F)(F)F)c1 (stereo not given)	-2.15%	-1.67%	-0.93%
CC[C@H]1CN2CC[C@H]1C[C@H]2[C@H](O)c1cc(-c2ccc(F)cc2C)nc2ccc(OC)cc12	4.97%	1.01%	2.55%

Structure (SMILES)	inhibition [1]	inhibition [2]	inhibition [3]
COCCNCc1ccc(-c2ccc(CN(C(=O)NC3CCCCC3)C3CCN(Cc4ccccc4)CC3)cc2)cc1	2.65%	2%	-1.48%
COc1cc2nc(N(C)C3CCN(Cc4ccccc4)CC3)nc(N)c2cc1OC	69.8%	46.7%	25%
CC[C@H]1C[N+]2([O-])CC[C@@H]1C[C@H]2[C@H](O)c1cc(-c2ccccc2)nc2ccc(OC)cc12	5.08%	2.87%	4.7%
CC[C@H]1CN2CC[C@H]1C[C@@H]2[C@@H](OC(=O)c1ccc(Cl)cc1)c1ccnc2ccc(OC)cc12	1.77%	0.13%	-1.41%
CC(C)CN1CCC(N(C)c2cc(NC(=O)c3cccc(F)c3)ccn2)CC1	-1.6%	0.49%	0.5%
CCCCCc1cc(O)c2c(c1)OC(C)(C)c1ccncc1-2	0.55%	0.66%	3.5%
CN1CC=C(c2c[nH]c3ccc(OC(=O)c4ccccc4)cc23)C1	0.69%	0.43%	1%
CN(CC(=O)N1CCN(S(=O)(=O)c2cccc(Cl)c2)CC1CN1CCCC1)c1ccc(Cl)c(Cl)c1 (stereo not given)	0.54%	1.78%	2.07%
Oc1ccc2[nH]cc(C3=CCN(Cc4ccccc4)CC3)c2c1	11.2%	10.5%	10.4%
Cc1cc(NC(=O)[C@H](CC(C)C)Nc2ccc(C#N)c3ccccc23)ccc1F	0.56%	2.4%	-0.16%
Cc1nc(-c2ccc(-c3ccc(C(=O)Nc4ccc5c(c4)C4(CCNCC4)CO5)cc3)c(C)c2)no1	2.05%	5.12%	1.93%
Cc1c(C(=O)N[C@@H](C)c2ccccc2)c2cc(O)c(Br)cc2n1C1CCCCC1	2.84%	2.43%	3.33%
CC(Cc1ccc(SCCSc2ccccc2)cc1)NCC(O)c1cccc(Cl)c1 (stereo not given)	0.69%	-0.5%	1.16%
COCCNCc1ccc(-c2cccc(CN(C(=O)CCC3CCCC3)C3CCN(Cc4ccccc4)CC3)c2)cc1	-4.16%	1.28%	-1.05%
CCCCCCC(CC)c1cc(O)c2c(c1)OC(C)(C)c1ccncc1-2 (stereo not given)	3.06%	2.42%	-0.4%
CC(C)CNCc1ccc(-c2ccc(CN(C(=O)NC3CCCCC3)C3CCN(Cc4ccccc4)CC3)cc2)cc1	7.16%	3.25%	6.77%
CC(C)CNCc1cccc(-c2ccc(CN(C(=O)Nc3ccccc3)C3CCN(Cc4ccccc4)CC3)cc2)c1	2.16%	2.2%	2.04%
Cc1c(C(=O)NC2CCC(CN3CCC(c4c[nH]c5ccccc45)CC3)CC2)cnn1-c1c(Cl)cc(Cl)cc1Cl (stereo not given)	1.64%	1.93%	-1.52%
COc1cc(NCCCNC(=O)c2cn(Cc3ccccc3)c3ccccc23)nc2ccccc12	-0.26%	-0.48%	-1.02%
O=C(NC1CCC(CN2CCC(c3c[nH]c4ccccc34)CC2)CC1)c1cnn(-c2ccccc2)c1-c1ccccc1Cl (stereo not given)	4.74%	10.3%	3.95%
O=C(/C=C/c1ccc(Cl)c(Cl)c1)Nc1cccc(CN2CCC(c3c[nH]c4ccccc34)CC2)c1	8.01%	6.99%	5.33%
S=C(Nc1ccc2c(c1)OCCO2)NC1CCC(CN2CCC(c3c[nH]c4ccccc34)CC2)CC1 (stereo not given)	0.68% and -2.92%	-3.08% and -1.27%	4.46% and -3.36%

Reference: ChEMBL document CHEMBL3433997, “St. Jude Leishmania screening dataset” (2016)
